Test results reported in PubChem BioAssay (NCI).
About 83,000 compounds went through this panel and 20% of them were active in at least one assay; those are over-represented in the sample as a whole.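 Values shown are percent growth following 48 h exposure of cells in 96-well plates to a single concentration of compound; below 10 was considered active.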 Unmarked numbers belong to inactive results. Active and inactive are the calls of the source.

Columns and labels:
Assay in all cases: NCI-60 one-dose screen, 48 h (100 = growth as untreated, 0 = no growth, -100 = all killed)
Conditions in all cases: 10 µM
[1] = test system: NCI-H23 lung
[2] = test system: NCI-H322M lung
[3] = test system: HOP-62 NSCLC
[4] = test system: NCI-H460 lung
[5] = test system: A549/ATCC NSCLC
[6] = test system: 786-0 renal
[7] = test system: COLO 205 colon
[8] = test system: NCI-H522 lung
[9] = test system: HOP-92 NSCLC
[10] = test system: NCI-H226 lung

SMILES	growth [1]	growth [2]	growth [3]	growth [4]	growth [5]	growth [6]	growth [7]	growth [8]	growth [9]	growth [10]
C#CC(C(C)C)N(CCO)CCCC (configuration not stated)	120%	107%	98.8%	101%	95.8%	108%	108%	–	–	–
OC1OC(COC(c2ccccc2)(c2ccccc2)c2ccccc2)C(O)C(O)C1O (configuration not stated)	98.1%	92.1%	107%	101%	–	102%	117%	–	–	–
C=C[Si](OC(C)=O)(OC(C)=O)OC(C)=O	106%	87.6%	89.5%	103%	104%	98.5%	107%	88.7%	–	–
O=c1[nH]cc(Cl)cc1O	96.4%	97.1%	103%	94.1%	75.2%	101%	112%	60.7%	–	–
O=C1Cc2cc(O)ccc2O1	111%	94.5%	101%	111%	98.7%	103%	117%	88.4%	–	–
COc1cc(-c2ccc(NC(=O)NC3CC3)c(OC)c2)ccc1NC(=O)NC1CC1	98.3%	110%	101%	16.2%	26.8%	74%	103%	-10.3% (active)	–	–
C[C@]12CC[C@@H]3c4ccc(OCC(=O)O)cc4CC[C@H]3[C@@H]1CCC2=O	94.2%	98%	75%	101%	93.3%	102%	105%	–	92.1%	–
CC1CCCCN1C(=S)Nc1ccc(S(=O)(=O)N2CCCCC2)cc1 (configuration not stated)	104%	118%	–	97.1%	101%	92.6%	–	–	63.1%	–
COCCCC/C(=N\OCCN)c1ccc(C(F)(F)F)cc1	100%	–	–	106%	102%	100%	101%	–	63.2%	–
CN(C)C(C)(C)CC(C)(C)C	103%	116%	104%	108%	108%	100%	106%	–	–	–
CC1SC(N)=NC1=O (configuration not stated)	94.8%	114%	79.5%	115%	102%	95.3%	138%	97.5%	–	–
CCOC(=O)C1OC1c1ccccc1 (configuration not stated)	98.6%	101%	–	103%	102%	98.3%	102%	104%	–	–
COC(=O)C(C)Oc1ccc(OC#N)cc1 (configuration not stated)	–	100%	98.2%	103%	99.4%	102%	107%	103%	95.3%	97.3%
O=S(=O)(O)c1cc(O)c2c(N=Cc3ccccc3O)c(S(=O)(=O)O)ccc2c1	101%	93.7%	–	105%	111%	99.8%	119%	91.4%	–	–
O=[N+]([O-])c1ccc(N=Nc2ccc(O)c3ccccc23)cc1	6.51% (active)	79.3%	75.2%	30.9%	71.1%	–	88.5%	-14.2% (active)	–	–
O=[N+]([O-])c1ccc(S(=O)(=O)NN=C2CCCCC2)cc1	104%	108%	99.5%	121%	93.9%	103%	102%	–	96.7%	–
O=[N+]([O-])c1ccccc1N=Nc1ccc(O)cc1O	103%	107%	106%	115%	106%	108%	102%	–	112%	–
CCCCCCCCCCC(C)Br (configuration not stated)	102%	94.5%	119%	113%	97.1%	97%	110%	104%	–	–
COc1ccccc1N1CCN(C(=S)Nc2ccccc2)CC1	92.8%	93.2%	89.7%	102%	99.7%	96.3%	97.4%	–	80.9%	–
CC(=O)c1ccc(N=C(C#N)C2=C(O)c3ccccc3C2=O)cc1	104%	100%	100%	101%	–	103%	111%	78.6%	–	–

SMILES	growth [1]	growth [2]	growth [3]	growth [4]	growth [5]	growth [6]	growth [7]	growth [8]	growth [9]	growth [10]
CC(=O)OCCO	108%	102%	109%	111%	99.2%	101%	107%	111%	–	–
COc1ccc(C(C)C=O)cc1 (configuration not stated)	106%	122%	107%	108%	105%	107%	115%	–	–	–
Clc1ccc(-c2nnc(-c3cccc4ccccc34)o2)cc1	83.6%	112%	–	96.4%	–	110%	101%	83.5%	–	–
CCOC(=O)C(O)C(O)C(=O)OCC (configuration not stated)	100%	102%	–	103%	104%	105%	106%	101%	94.1%	–
CC(C)COC(=O)COC(=O)OCCOCCOC(=O)OCC(=O)OCC(C)C	100%	118%	98.1%	114%	109%	103%	117%	–	–	–
O=C(NCO)c1ccccc1	109%	91.6%	97.8%	105%	106%	108%	106%	–	–	–
NC(=O)NC(=O)c1ccc(Cl)cc1	103%	94.3%	94.4%	108%	108%	99.6%	105%	79.5%	–	–
COc1ccc(-c2cc3c(nn2)-c2ccccc2C3=O)cc1	68.5%	65.6%	-14.4% (active)	15.1%	2.29% (active)	25.8%	42.3%	–	98.3%	–
OCc1ccc(-c2ccc(-c3ccc(CO)s3)o2)s1	47.5%	55.3%	67.1%	-4.49% (active)	19.8%	30.2%	13.1%	25.9%	–	–
Cc1ccc(S(=O)(=O)O)c(C)c1	105%	96.7%	94.5%	103%	104%	103%	104%	90.2%	–	–
CCCCCC(C)(CC(=O)O)CC(=O)O	115%	113%	101%	108%	101%	107%	116%	–	119%	–
CC1C(=O)c2ccccc2CC1C(=O)O (configuration not stated)	96.8%	99.5%	105%	122%	93.8%	110%	105%	–	–	–
CC(C)(O)C#CC#CC(C)(C)O	88.9%	102%	–	104%	91.5%	106%	–	82.5%	–	–
c1ccc2c(N3CCCCC3)ncnc2c1	86.4%	117%	100%	97.8%	86.9%	98.7%	88.5%	–	–	–
CNc1nc(NC)c2cn[nH]c2n1	104%	116%	104%	109%	–	101%	95.6%	–	–	–
Cn1cnc2nc(Cl)nc(Cl)c21	40.6%	34.1%	8.69% (active)	-9.25% (active)	17.2%	4.6% (active)	-29.3% (active)	–	–	–
O=C1C=CC2=C3c4cc(O)c(O)cc4CC3(O)COC2=C1O (configuration not stated)	117%	107%	100%	89.8%	–	92.1%	98.6%	84.5%	–	–
CC1(C(=O)O)NC(C(=O)O)Cc2c1[nH]c1ccccc21 (configuration not stated)	–	91.5%	102%	105%	101%	104%	104%	92.6%	–	93.8%
COc1cc(CN)ccc1O	–	89.7%	98.3%	91.4%	98.6%	100%	–	88%	–	99.8%
